In the library only some 9.4% were active in any assay of this set; here they are far more common.
Rab9 prom act = activates the Rab9 promoter; Huh7 Rab9 promoter-luciferase reporter, luminescence, 24 h; Potency, µM (series often up to 9.22 µM), hits mostly activators; 320,000 compounds, 2.8% hits; further: nearly all actives have a fitted effect of over 60% in size
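Steps: seed 1500 Huh7 Rab9-luc cells per well, rest 2 h at 37 °C; add compound in DMSO; incubate 24 h; add luciferase reagent, 10 min ambient; read luminescence.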
SMN2 splice enh = enhancers of SMN2 splice variant expression; HEK293 SMN2-luciferase splicing reporter, luminescence, 30-36 h; 210,000 compounds, 2.8% hits; Potency, µM (titrated, usually from 46.1 µM), usual class: activators; AID 1458; further: nearly all actives have a fitted effect of over 55% in size
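HEK293 cells carry an SMN2 minigene-luciferase reporter in which exon 7 inclusion puts luciferase in frame. Cells were seeded at 2000 cells/well, attached for 10-12 hours, then exposed to compounds for 30-36 hours at 37C before ONE-Glo luminescence.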
ELG1 DNA repair = blocks ELG1-dependent DNA repair in HEK293T cells; HEK293T ELG1-luciferase reporter, luminescence, 16 h; DNA damage induced by 5-fluorouridine; Potency, µM (series often up to 46.1 µM), hits mostly inhibitors; 330,000 compounds, 2.3% hits; further: nearly all actives have a fitted effect of over 55% in size
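Quantitative HTS, concentration-response format. 2,000 cells/well co-treated with 5-fluorouridine and compound, 16 hr in 5% CO2 at 37 °C; ONE-Glo luminescence read after 30 min.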
NPC1 promoter act = NPC1 promoter activation. Huh7 NPC1 promoter luciferase reporter, 24 h. Potency, µM (titrated, usually from 9.22 µM), most hits filed as activators. 320,000 compounds, 2.4% hits. AID 485313; further: nearly all actives have a fitted effect of over 60% in size
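Luminescence read-out of NPC1 promoter-driven luciferase in stably transfected Huh7 cells; compounds delivered in DMSO and left 24 h at 37C, 5% CO2, qHTS titration format.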
FLuc modulator = firefly luciferase modulation, counter-screen for miR-21 project. Potency, µM (doses to about 57.5 µM), actives largely listed as inhibitors. P08659. purified FLuc, Km substrates, luminescence inhibition. 360,000 compounds, 6.9% hits. AID 588342; further: nearly all actives have a fitted effect of over 55% in size
Target sequence (P08659 whole entry, looked up): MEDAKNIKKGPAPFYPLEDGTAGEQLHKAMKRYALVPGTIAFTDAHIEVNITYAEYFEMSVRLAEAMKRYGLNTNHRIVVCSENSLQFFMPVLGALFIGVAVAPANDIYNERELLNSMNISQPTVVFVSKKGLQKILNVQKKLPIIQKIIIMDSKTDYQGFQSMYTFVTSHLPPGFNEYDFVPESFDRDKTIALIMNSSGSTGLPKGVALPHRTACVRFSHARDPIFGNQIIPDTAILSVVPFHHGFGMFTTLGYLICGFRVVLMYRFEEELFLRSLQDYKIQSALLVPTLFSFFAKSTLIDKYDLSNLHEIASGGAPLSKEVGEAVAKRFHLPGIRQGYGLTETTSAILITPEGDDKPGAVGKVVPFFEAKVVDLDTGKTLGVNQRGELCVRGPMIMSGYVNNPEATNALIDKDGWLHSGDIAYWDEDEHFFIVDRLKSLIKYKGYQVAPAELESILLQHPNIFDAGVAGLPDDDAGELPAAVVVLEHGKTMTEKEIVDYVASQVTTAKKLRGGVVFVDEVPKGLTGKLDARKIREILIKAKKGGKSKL
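Purified P. pyralis luciferase, 10 nM final, with Km-level 10 uM D-luciferin and 10 uM ATP in 50 mM Tris acetate pH 7.5, 10 mM Mg acetate, 0.01% Tween-20, 0.05% BSA; 6-point qHTS titration about 60 µM downward; luminescence read.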
ELG1 genotox = genotoxicity induction in ELG1-luciferase HEK293T cells | Potency, µM (doses to about 46 µM), actives largely listed as activators | HEK293T ELG1-luciferase reporter, luminescence, 16 h | 330,000 compounds, 1.3% hits; further: nearly all actives have a fitted effect of over 60% in size
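Genotoxic stress is detected as increased luminescence from luciferase-tagged ELG1 in HEK293T cells, measured with ONE-Glo after a 16 hr treatment at 37 °C.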
Hits are given with their value; - = inactive; ? = inconclusive; . = no result shown; ! = a repeat was not active; [ ] = dose if it differs, or a comment. The call rests on the fitted dose curve; in most records, active means well fitted curve in the direction sought with a large enough effect; inconclusive means small, poorly fitted or top-dose-only effect, or another doubt; inactive means no such curve, though single readings can be large; an effect the other way counts as inactive or inconclusive.

SMILES | Rab9 prom act | SMN2 splice enh | ELG1 DNA repair | NPC1 promoter act | FLuc modulator | ELG1 genotox
CC(=O)Nc1ccc(N/C=C/C(=O)c2ccccc2)cc1 | 2.8µM | . | ? | 1.6µM | 4.8µM | ?
CC1CCCN(C(=O)c2ccc(-c3ccccc3Cl)o2)C1 (centres undefined) | 2.5µM | . | ? | 3.5µM | 8.5µM | 15µM
COC(=O)c1ccc(NC(=O)CSc2ccc(-c3sc(-c4ccccc4)nc3C)nn2)cc1 | . | . | . | . | - | .
C=C(C)C(=O)OCC(C)O (centres undefined) | . | - | . | . | . | .
CN(Cc1cn(-c2ccccc2)nc1-c1cc2ccccc2o1)C(=O)CCC(=O)O | - | - | ? | - | 3µM | ?
Cc1cc(OCC(=O)NNC(=O)c2ccncc2)ccc1C(C)C | - | . | - | - | 8.5µM | -
COC(=O)c1sccc1N/N=C/c1cccc(Oc2ccccc2)c1 | 2.24µM | ? | ? | 3.16µM | 1.9µM | 2.31µM
COC(=O)CC[C@@H](C)C1CC[C@H]2[C@H]3CC[C@H]4C[C@@H]5CCC4(C)[C@@]3(O5)[C@@H](Br)[C@@H](Br)[C@@]12C (some centres undefined) | . | -[9.22 µM] | . | . | . | .
CCOc1ccc(C(=O)Nc2ccc(-c3nc4cc(C)ccc4o3)cc2)cc1 | . | . | . | . | - | .
O=C(Cc1ccccc1)Nc1nc2ccccc2s1 | - | ? | ? | - | 27µM | -
COc1cccc(Cn2c(=O)n(-c3cccc(Cl)c3C)c(=O)c3c4c(sc32)CN(C(C)=O)CC4)c1 | . | . | . | . | - | .
CC(=O)Nc1nc(-c2ccccc2)c(-c2ccccc2)o1 | - | - | - | - | - | -
CCOC(=O)c1ccc(N2CCN(c3cc(C)ccc3C)CC2)c(NC(=O)Nc2ccc(Cl)cc2)c1 | . | . | . | . | - | .
COc1ccc(Nc2ccc3nnc(-c4ccc(Br)cc4)n3n2)cc1 | - | - | - | - | - | -
c1ccc(-c2noc(CC3CCCCC3)n2)cc1 | ? | - | ? | - | 9.53µM | ?
CCc1ccc(NC(=O)c2ccc3c(c2)nnn3CC)cc1 | . | . | . | . | - | .
Cc1ccc(C)c(Nc2cc(C(=O)NC3CCCCC3)c3ccccc3n2)c1 | . | - | . | . | - | .
COCCCn1c(C)cc(C(=O)COC(=O)C23CC4CC(CC(O)(C4)C2)C3)c1C | 0.63µM | . | ? | ? | ? | ?
Cc1ccc2[nH]c(=O)c(CN(Cc3ccco3)C(=O)c3ccncc3)cc2c1 | - | - | ? | - | - | -
Cn1ncc(Cl)c1C(=O)Nc1nc2ccc(Cl)cc2s1 | ? | 3.5µM | ? | 3.2µM | 2.1µM | ?
COc1ccc(Nc2ccc(OC)cc2)cc1 | ? | . | ? | ? | 19µM | .
COc1ccccc1N1C(C)=CC(=C(C#N)c2nc3ccccc3s2)C=C1C | - | - | ? | - | 3µM | -
CCN(CC)S(=O)(=O)c1nnc(NC(=O)COc2ccccc2F)s1 | . | . | . | . | 10.7µM | .
COc1cccc(OCCCCSc2ncccn2)c1 | - | - | ? | - | ? | ?
CC(C)(C)c1cc(-c2ccccc2)no1 | - | . | ? | - | ? | -
SMILES | Rab9 prom act | SMN2 splice enh | ELG1 DNA repair | NPC1 promoter act | FLuc modulator | ELG1 genotox
CCN(CC)c1ccc(/C=N/NC(=O)Nc2ccccc2)cc1 | 3.16µM | 20µM | ? | 3.98µM | 5.36µM | -
Cc1c(CC(=O)NCCCC(=O)O)c(=O)oc2cc3occ(-c4ccccc4)c3cc12 | - | . | - | - | 19µM | -
COc1cc2cc(C(=O)Nc3ccc4c(c3)OCCO4)[nH]c2cc1OC | - | . | ? | - | 12µM | ?
Cc1cc(C)nc(NS(=O)(=O)c2ccc(N3Cc4ccccc4C3=O)cc2)n1 | - | - | - | - | - | -
O=C(N/N=C/c1ccc(Br)s1)c1ccccn1 | 1.4µM | 3.5µM | ? | 2.8µM | 4.8µM | 9.2µM
COc1ccc(/C=C2\CC/C(=C\c3ccc(OC)c(OC)c3)C2=O)cc1OC | - | - | ? | - | 1.2µM | -
CCCOc1ccc(C(=O)NC(C)C(=O)O)cc1 (centres undefined) | - | - | ? | - | - | -
Cc1cccc(-c2noc(CNC(=O)c3ccccc3Br)n2)c1 | . | - | . | . | - | .
C=CCSc1nc(N)c2c(C)c(C)sc2n1 | - | - | ? | - | 12µM | ?
CC1=NN(C(N)=S)C(=O)C1N=Nc1ccc(Cl)cc1 (centres undefined) | 4µM | . | ? | 4µM | 3.4µM | 7.3µM
Cc1cccc(N2CCN(C(=O)C3CCN(S(=O)(=O)c4cccs4)CC3)CC2)c1C | . | - | . | . | - | .
N=C1S/C(=C\c2ccco2)C(=O)N1c1nccs1 | ? | - | ? | ? | 10.7µM | ?
Cc1ccc(C)c(NC(=O)CCCN2C(=O)C(c3ccccc3)Oc3cccnc32)c1 (centres undefined) | . | . | . | . | - | .
CCn1c(C(=O)Nc2ccc(C)cc2C)cc2sc(Cl)cc21 | . | - | . | . | - | .
O=C(O)[C@@H](O)[C@@H](O)[C@@H](O)[C@@H](O)C(=O)O (tested in a mixture with another compound) | . | - | . | . | . | .
Cc1cc2cc(CN(Cc3cccs3)C(=S)NCc3ccco3)c(=O)[nH]c2cc1C | - | -[1.84 µM] | 20.6µM | - | - | -
CCN(CC)S(=O)(=O)c1cc(NC(=O)Cc2ccsc2)ccc1C | - | . | - | - | - | -
Cc1ccc(Cl)cc1NC(=O)Cn1cc(S(=O)(=O)Cc2ccccc2Cl)c2ccccc21 | . | . | . | . | - | .
O=C(NNC(=S)Nc1ccccc1)NNC(=S)Nc1ccccc1 | - | - | - | - | - | -
COc1ccccc1NC(=O)/C=C\c1ccco1 | ? | . | ? | ? | 24µM | -
CCOc1cc(C(=O)Nc2cccnc2)cc(OCC)c1OCC | - | . | - | - | - | -
COc1ccc(-c2csc(NC(=O)CN3C(=O)C4CC=CCC4C3=O)n2)cc1 (centres undefined) | - | . | - | - | . | -
Cc1nc(N2CCCC2)c2c(C(=O)N3CCN(c4cc(Cl)ccc4C)CC3)c(C)oc2n1 | . | . | . | . | - | .
CCc1ccccc1NC(=O)Cn1nc(CC)n2c(cc3sccc32)c1=O | . | - | . | . | - | .
COc1ccc(C2OC(=O)CC2C(=O)NCc2ccc(Cl)cc2)cc1OC (centres undefined) | ? | ? | ? | ? | 17µM | ?
Cc1c(C(=O)N2CCOCC2)oc2ccc(S(=O)(=O)N3CCCC3)cc12 | 0.0158µM | - | ? | ? | - | .
COc1ccc(-c2noc(CSc3nnc(C)n3-c3ccc(C)cc3)n2)cc1 | . | - | . | . | - | .
Cc1ccc(NS(=O)(=O)c2ccc(C(=O)N3CCN(c4ccccn4)CC3)cc2)cc1 | - | - | 14.6µM | - | - | -
